Values joined by “and” are separate entries in the source; they are usually repeats but may differ in a detail not shown here. Identical values can stand only once. A structure can be active in one record and inactive in another. Active and inactive are the calls of the source. How the source made its calls: active means hit-call score of the fitted dose curve at least 0.9, where 1 is the maximum; inactive means score below 0.9.
Tests used:
[1] = biological target: Transcription factor E2F1 (Homo sapiens) (UniProt Q01094); test: ATG_E2F_CIS: Attagene CIS-FACTORIAL HepG2 Assay for human E2F Transcription Factor 1 (AID 2282935); conditions: HepG2 Attagene cis-reporter, E2F reporter RNA transcripts; actives raise or lower the signal
Sequence of Transcription factor E2F1 (Homo sapiens) (Q01094 whole entry, looked up): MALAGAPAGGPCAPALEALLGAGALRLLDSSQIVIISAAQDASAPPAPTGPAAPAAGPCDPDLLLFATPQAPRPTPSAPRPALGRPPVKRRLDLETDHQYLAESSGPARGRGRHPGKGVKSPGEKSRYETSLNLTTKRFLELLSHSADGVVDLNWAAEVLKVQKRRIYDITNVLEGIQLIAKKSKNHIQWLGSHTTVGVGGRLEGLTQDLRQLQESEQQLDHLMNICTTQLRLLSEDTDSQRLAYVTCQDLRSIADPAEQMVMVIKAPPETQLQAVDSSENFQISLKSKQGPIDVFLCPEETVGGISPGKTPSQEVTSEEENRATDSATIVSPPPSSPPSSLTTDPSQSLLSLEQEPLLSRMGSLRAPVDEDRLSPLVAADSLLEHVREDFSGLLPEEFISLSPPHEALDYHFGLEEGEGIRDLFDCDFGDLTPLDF
Outline: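 Measures reporter transcript levels via RT-PCR with capillary electrophoresis detection in HepG2 cells harboring cis-regulated reporter units; 24 h post-dose; bidirectional curve fitting with DMSO as baseline.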

[2] = ATG_E_Box_CIS: Attagene CIS-FACTORIAL HepG2 Assay for human Enhancer Box (E-box) (AID 2282936); conditions: HepG2 E-box cis-reporter transcription, actives raise or lower the signal
Outline: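 First, HepG2 cells receive multiple cis-regulated reporter constructs by transient transfection. Next, chemicals are applied for 24 h. Finally, reporter mRNA is quantified via RT-PCR and capillary electrophoresis, with DMSO as baseline.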

[3] = ATG_M_61_CIS: Attagene CIS-FACTORIAL HepG2 Assay for M61 Transcription Factor (Internal Marker) (AID 2282937); conditions: HepG2 Attagene CIS-FACTORIAL M61 internal marker reporter; actives raise or lower the signal
Outline: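 Human liver HepG2, transient MRTU transfection (cis promoter elements), 24 h compound. Total RNA → oligo(dT) RT → PCR → FAM label → HpaI → CE. Internal background marker; bidirectional fitting, DMSO = baseline.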

[4] = ATG_EGR_CIS: Attagene CIS-FACTORIAL HepG2 Assay for human Early Growth Response 1 (EGR1) (AID 2282938); conditions: HepG2 Attagene CIS-FACTORIAL EGR reporter mRNA; actives raise or lower the signal
Outline: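 Transient transfection of human HepG2 with multiple cis-regulated reporter units, chemical exposure 24 h, total RNA isolated. Reverse transcription, PCR, fluorescent labelling and capillary electrophoresis quantify reporter transcripts; activity fitted bidirectionally against DMSO.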

[5] = ATG_M_19_CIS: Attagene CIS-FACTORIAL HepG2 Assay for M19 Transcription Factor (Internal Marker) (AID 2282939); conditions: HepG2 Attagene CIS-FACTORIAL M19 internal marker reporter; actives raise or lower the signal
Outline: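 Following a 24 h exposure, RNA from transfected HepG2 cells was reverse-transcribed, PCR-amplified with reporter-specific primers, end-labelled with 6-FAM and HpaI-digested before capillary separation. Values represent gain or loss versus DMSO.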

[6] = ATG_ERE_CIS: Attagene CIS-FACTORIAL HepG2 Assay for Estrogen Response Element (ERE) (AID 2282940); conditions: HepG2 ERE cis-reporter, Attagene RNA transcript; actives raise or lower the signal
Outline: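 HepG2, transient cis-reporter units, 24 h exposure. RNA isolated, oligo(dT) RT, reporter-specific PCR, FAM extension, HpaI cut, CE detection. Gain/loss-of-signal vs DMSO.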

[7] = ATG_Ets_CIS: Attagene CIS-FACTORIAL HepG2 Assay for human Erythroblast Transformation Specific (ETS) (AID 2282941); conditions: HepG2 ETS cis-reporter transcription, actives raise or lower the signal
Outline: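 After transient cis-reporter transfection, HepG2 cells receive test chemical for 24 h. Reporter mRNA levels, measured by RT-PCR and capillary electrophoresis fluorescence, are analysed bidirectionally relative to the DMSO baseline.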

[8] = biological target: Hepatocyte nuclear factor 3-beta (Homo sapiens) (UniProt Q9Y261); test: ATG_FoxA2_CIS: Attagene CIS-FACTORIAL HepG2 Assay for human Forkhead box A2 (FOXA2) (AID 2282942); conditions: HepG2 cis-reporter transcription factor activity, 24 h; actives raise or lower the signal
Sequence of Hepatocyte nuclear factor 3-beta (Homo sapiens) (Q9Y261 whole entry, looked up): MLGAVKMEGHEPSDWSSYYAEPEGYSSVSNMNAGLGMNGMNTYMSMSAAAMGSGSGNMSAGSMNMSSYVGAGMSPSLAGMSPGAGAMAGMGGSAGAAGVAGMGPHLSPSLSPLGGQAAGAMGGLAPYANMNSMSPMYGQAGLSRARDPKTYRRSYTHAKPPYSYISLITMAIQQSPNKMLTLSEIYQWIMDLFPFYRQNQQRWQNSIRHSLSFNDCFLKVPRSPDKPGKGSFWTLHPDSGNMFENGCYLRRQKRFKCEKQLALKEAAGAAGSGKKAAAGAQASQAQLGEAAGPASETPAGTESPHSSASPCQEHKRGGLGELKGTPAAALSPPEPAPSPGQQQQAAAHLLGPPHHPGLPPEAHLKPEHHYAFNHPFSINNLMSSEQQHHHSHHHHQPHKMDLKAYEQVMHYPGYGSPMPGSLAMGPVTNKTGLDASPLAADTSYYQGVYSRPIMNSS
Outline: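 Transient MRTU transfection of HepG2 liver cells; 24 h treatment; total RNA → oligo(dT) RT → PCR → FAM primer extension → HpaI cut → CE. Bidirectional fit vs DMSO.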

[9] = ATG_FoxO_CIS: Attagene CIS-FACTORIAL HepG2 Assay for human Forkhead box O (FoxO) (AID 2282943); conditions: HepG2 Attagene cis-reporter, FoxO element, mRNA; actives raise or lower the signal
Outline: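 Transfected HepG2 reporter cells exposed to test chemical for 24 h; reporter RNA measured by reverse transcription, PCR and fluorescent capillary electrophoresis; curves fitted for increases and decreases against DMSO.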

[10] = ATG_GATA_CIS: Attagene CIS-FACTORIAL HepG2 Assay for human GATA Binding Protein (AID 2282944); conditions: HepG2 GATA cis-element reporter, Attagene multiplex mRNA; actives raise or lower the signal
Outline: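 DMSO serves as negative control and baseline for bidirectional fitting of reporter mRNA changes. HepG2 cells bearing transiently transfected cis-promoter reporters were exposed 24 h; transcripts detected via RT-PCR and capillary electrophoresis.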

[11] = ATG_GLI_CIS: Attagene CIS-FACTORIAL HepG2 Assay for human Zinc Finger Protein GLI1 (AID 2282945); conditions: HepG2, Attagene cis-factorial reporter mRNA, GLI element; actives raise or lower the signal
Outline: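 Transiently transfected HepG2 cells report endogenous transcription factor activity via cis-element-driven reporter units. After 24 h compound exposure, reporter mRNA was measured by RT-PCR with capillary electrophoresis; bidirectional fitting against DMSO baseline.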

[12] = ATG_GRE_CIS: Attagene CIS-FACTORIAL HepG2 Assay for human Glucocorticoid Response Elements (GRE) (AID 2282947); conditions: HepG2 GRE cis-reporter, Attagene multiplex mRNA; actives raise or lower the signal
Outline: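 Endogenous transcription factor activity is read through cis-element reporter constructs transiently transfected into HepG2 cells. After 24 h treatment, labelled RT-PCR products are resolved by capillary electrophoresis; DMSO sets baseline for bidirectional curve fitting.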

[13] = ATG_ISRE_CIS: Attagene CIS-FACTORIAL HepG2 Assay for human Interferon Regulatory Factor 1 (IRF1) binding to an Interferon-Stimulated Response Element (ISRE) (AID 2282948); conditions: HepG2 ISRE cis-reporter (Attagene), mRNA transcription readout; actives raise or lower the signal
Outline: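 Quantitation relies on labelled RT-PCR fragments separated by capillary electrophoresis. Human HepG2 cells bearing cis-promoter reporter constructs were treated 24 h; DMSO served as baseline for bidirectional fitting.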

[14] = ATG_M_32_CIS: Attagene CIS-FACTORIAL HepG2 Assay for M32 Transcription Factor (Internal Marker) (AID 2282949); conditions: HepG2 Attagene cis-factorial M32 reporter, mRNA; actives raise or lower the signal;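 further: background control marker of the multiplexed CIS panel rather than a real target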
Outline: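 Internal background marker read-out: RT-PCR/capillary electrophoresis fluorescence of reporter transcripts from transiently transfected HepG2 cells after 24 h chemical exposure. Activity fitted bidirectionally relative to DMSO negative control.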

[15] = biological target: Hypoxia-inducible factor 1-alpha (Homo sapiens) (UniProt Q16665); test: ATG_HIF1a_CIS: Attagene CIS-FACTORIAL HepG2 Assay for human Hypoxia Inducible Factor 1 (HIF1A) (AID 2282951); conditions: HepG2 Attagene cis-factorial HIF1a reporter transcription; actives raise or lower the signal
Sequence of Hypoxia-inducible factor 1-alpha (Homo sapiens) (Q16665 whole entry, looked up, the tested form may be a part): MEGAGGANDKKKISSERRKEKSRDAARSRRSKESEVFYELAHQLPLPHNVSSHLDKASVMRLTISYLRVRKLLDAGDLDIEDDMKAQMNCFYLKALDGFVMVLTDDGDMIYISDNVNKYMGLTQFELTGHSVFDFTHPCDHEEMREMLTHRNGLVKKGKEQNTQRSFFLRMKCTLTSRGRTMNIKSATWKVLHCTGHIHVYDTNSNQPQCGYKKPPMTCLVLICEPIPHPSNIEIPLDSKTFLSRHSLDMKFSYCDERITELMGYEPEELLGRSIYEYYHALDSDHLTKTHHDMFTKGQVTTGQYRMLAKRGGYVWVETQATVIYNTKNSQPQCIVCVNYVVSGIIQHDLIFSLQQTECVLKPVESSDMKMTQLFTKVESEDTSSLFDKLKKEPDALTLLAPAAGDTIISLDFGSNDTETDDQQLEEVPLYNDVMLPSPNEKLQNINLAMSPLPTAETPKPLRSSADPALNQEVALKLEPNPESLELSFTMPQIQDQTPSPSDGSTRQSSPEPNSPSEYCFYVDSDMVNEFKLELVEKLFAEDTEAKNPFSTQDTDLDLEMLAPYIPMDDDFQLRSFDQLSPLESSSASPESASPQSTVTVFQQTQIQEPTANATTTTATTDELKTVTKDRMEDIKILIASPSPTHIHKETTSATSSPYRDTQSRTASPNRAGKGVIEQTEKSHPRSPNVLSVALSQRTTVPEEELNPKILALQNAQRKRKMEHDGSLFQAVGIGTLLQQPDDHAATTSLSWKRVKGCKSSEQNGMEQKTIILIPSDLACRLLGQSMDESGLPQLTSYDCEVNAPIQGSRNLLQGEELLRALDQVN
Outline: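 Transient MRTU transfection of human HepG2 liver cells, 24 h compound treatment, then total RNA isolation, oligo(dT) reverse transcription, PCR amplification, fluorescent labelling and capillary electrophoresis of reporter fragments. Gain or loss relative to DMSO.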

[16] = biological target: Hepatocyte nuclear factor 6 (Homo sapiens) (UniProt Q9UBC0); test: ATG_HNF6_CIS: Attagene CIS-FACTORIAL HepG2 Assay for human Hepatocyte Nuclear Factor 6 (HNF6) (AID 2282952); conditions: HepG2 Attagene cis-factorial HNF6 reporter transcription; actives raise or lower the signal
Sequence of Hepatocyte nuclear factor 6 (Homo sapiens) (Q9UBC0 whole entry, looked up): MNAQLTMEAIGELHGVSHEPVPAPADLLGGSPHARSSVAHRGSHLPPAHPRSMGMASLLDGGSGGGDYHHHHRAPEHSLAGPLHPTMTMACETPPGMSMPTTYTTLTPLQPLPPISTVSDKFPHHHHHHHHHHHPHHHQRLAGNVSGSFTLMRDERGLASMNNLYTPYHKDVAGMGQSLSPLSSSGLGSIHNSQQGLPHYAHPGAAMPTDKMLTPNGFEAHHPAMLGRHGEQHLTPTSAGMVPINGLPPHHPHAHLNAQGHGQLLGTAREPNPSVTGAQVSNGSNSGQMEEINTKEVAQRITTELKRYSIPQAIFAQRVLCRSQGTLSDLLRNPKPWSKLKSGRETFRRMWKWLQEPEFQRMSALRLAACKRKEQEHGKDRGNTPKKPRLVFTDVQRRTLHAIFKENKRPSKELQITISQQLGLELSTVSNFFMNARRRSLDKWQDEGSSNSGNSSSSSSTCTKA
Outline: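 Cells are HepG2 carrying transiently transfected cis-promoter reporter units. Treatment lasts 24 h, after which reporter transcripts are reverse-transcribed, amplified, FAM-labelled and sized by capillary electrophoresis. DMSO serves as baseline.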

[17] = biological target: Heat shock factor protein 1 (Homo sapiens) (UniProt Q00613); test: ATG_HSE_CIS: Attagene CIS-FACTORIAL HepG2 Assay for human Heat Shock Transcription Factor 1 (HSE) (AID 2282953); conditions: HepG2 HSE cis-reporter, Attagene RNA transcription; actives raise or lower the signal
Sequence of Heat shock factor protein 1 (Homo sapiens) (Q00613 whole entry, looked up): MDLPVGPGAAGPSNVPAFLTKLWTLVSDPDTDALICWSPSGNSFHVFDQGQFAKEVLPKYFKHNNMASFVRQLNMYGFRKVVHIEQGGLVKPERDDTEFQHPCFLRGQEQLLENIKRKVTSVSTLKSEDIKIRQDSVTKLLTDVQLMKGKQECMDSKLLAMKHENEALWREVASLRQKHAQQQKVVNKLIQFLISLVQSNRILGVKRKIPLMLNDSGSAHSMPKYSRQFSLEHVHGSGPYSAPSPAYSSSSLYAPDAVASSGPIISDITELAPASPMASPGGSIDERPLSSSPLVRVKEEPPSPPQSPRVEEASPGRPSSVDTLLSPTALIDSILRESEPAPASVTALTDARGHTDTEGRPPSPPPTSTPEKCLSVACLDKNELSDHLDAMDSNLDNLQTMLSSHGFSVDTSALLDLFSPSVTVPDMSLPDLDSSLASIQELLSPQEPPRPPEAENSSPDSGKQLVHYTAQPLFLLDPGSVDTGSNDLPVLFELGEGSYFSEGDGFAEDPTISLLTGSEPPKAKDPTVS
Outline: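 After a 24 h incubation with test chemical, transfected HepG2 cells were harvested for RNA; reporter transcripts were measured by RT-PCR and capillary electrophoresis. Values reflect gain or loss of signal relative to DMSO.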

[18] = ATG_MRE_CIS: Attagene CIS-FACTORIAL HepG2 Assay for human Metal Responsive Element (MRE) (AID 2282954); conditions: HepG2 MRE cis-reporter transcription, Attagene multiplex; actives raise or lower the signal
Outline: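 Fluorescent reporter fragments separated by capillary electrophoresis give mRNA induction for the MRE unit after 24 h treatment of transfected HepG2 cells. Endogenous transcription-factor activity is read; DMSO serves as negative control and baseline.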

[19] = biological target: Bile acid receptor (Homo sapiens) (UniProt Q96RI1); test: ATG_IR1_CIS: Attagene CIS-FACTORIAL HepG2 Assay for human Nuclear Receptor Subfamily 1 Group H Member 4 (NR1H4), IR1 submotif (AID 2282946); conditions: IR1 reporter transcription, actives raise or lower the signal
Sequence of Bile acid receptor (Homo sapiens) (Q96RI1 whole entry, looked up): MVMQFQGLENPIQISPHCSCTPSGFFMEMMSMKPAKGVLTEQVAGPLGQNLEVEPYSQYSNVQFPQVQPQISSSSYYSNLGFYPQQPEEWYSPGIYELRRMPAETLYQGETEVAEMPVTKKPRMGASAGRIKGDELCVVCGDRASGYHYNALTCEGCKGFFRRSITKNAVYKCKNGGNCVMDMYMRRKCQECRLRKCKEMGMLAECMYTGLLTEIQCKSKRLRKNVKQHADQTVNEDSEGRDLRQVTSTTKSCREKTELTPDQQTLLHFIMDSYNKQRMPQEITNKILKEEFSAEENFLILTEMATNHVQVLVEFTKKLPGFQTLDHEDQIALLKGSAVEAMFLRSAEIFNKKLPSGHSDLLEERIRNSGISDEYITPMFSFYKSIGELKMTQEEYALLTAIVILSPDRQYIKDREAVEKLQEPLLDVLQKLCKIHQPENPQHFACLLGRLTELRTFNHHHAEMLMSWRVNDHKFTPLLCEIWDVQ
Outline: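 HepG2 cells transiently transfected with multiple cis-promoter-driven reporter units to measure endogenous transcription factor activity; 24 h exposure. Reporter mRNA read by RT-PCR, FAM labelling, HpaI digestion and capillary electrophoresis. Bidirectional fit versus DMSO.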

[20] = ATG_M_06_CIS: Attagene CIS-FACTORIAL HepG2 Assay for M06 Transcription Factor (Internal Marker) (AID 2282950); conditions: HepG2 Attagene CIS-FACTORIAL M06 internal marker reporter; actives raise or lower the signal
Outline: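 Fluorescence-labelled RT-PCR products from cis-promoter reporter units, cut with HpaI and resolved by capillary electrophoresis, give the signal. Cells are human HepG2, dosed for 24 h. Serves as background control, fitted relative to DMSO.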

Measured: AC50

CCOC(=O)CC(SP(=S)(OC)OC)C(=O)OCC (configuration not stated)
inactive: [1] | [2] | [3] | [4] | [5] | [7] | [8] | [9] | [10] | [11] | [12] | [13] | [14] | [15] | [16] | [17]
active: [4] 100 µM | [6] 100 µM and 27 µM | [15] 24.4 µM | [18] 100 µM and 13.2 µM

Cc1cc(Cl)ccc1OCC(=O)O
inactive: [1] | [2] | [3] | [4] | [5] | [6] | [7] | [8] | [9] | [10] | [11] | [12] | [13] | [14] | [15] | [16] | [18]

CCCCC(CC)COC(=O)c1ccccc1C(=O)OCC(CC)CCCC (configuration not stated)
inactive: [1] | [2] | [3] | [4] | [5] | [6] | [7] | [8] | [9] | [10] | [11] | [19] | [12] | [13] | [14] | [15] | [16] | [18]

COC(=O)C=C(C)OP(=O)(OC)OC
inactive: [1] | [2] | [3] | [4] | [5] | [6] | [7] | [8] | [9] | [10] | [11] | [19] | [12] | [13] | [14] | [20] | [15] | [16] | [17] | [18]

CCOP(=S)(OCC)SCn1c(=O)oc2cc(Cl)ccc21
active: [7] 50 µM | [15] 28.8 µM | [18] 66.2 µM
inactive: [1] | [2] | [3] | [5] | [6] | [8] | [9] | [10] | [11] | [19] | [12] | [13] | [14] | [16]

Cc1ccc(-c2c(Cl)nc(C#N)n2S(=O)(=O)N(C)C)cc1
inactive: [1] | [2] | [3] | [5] | [6] | [7] | [8] | [9] | [10] | [11] | [19] | [12] | [13] | [14] | [15] | [16] | [18]

CCON=C(CC)C1=C(O)CC(c2c(C)cc(C)cc2C)CC1=O (configuration not stated)
inactive: [1] | [2] | [3] | [5] | [6] | [7] | [8] | [9] | [10] | [11] | [19] | [12] | [13] | [14] | [15] | [16] | [17] | [18]
